The results in this text go back to ChEMBL document CHEMBL1961873, “Compounds: GSK PKIS; Assays: Nanosyn kinase panel” (2012).

The structures appear in SMILES notation.

Experiment [1] deals with CDK3/Cyclin E (Homo sapiens) (UniProt P24864+Q00526). To be noted: at 1 µM.
For experiment [2], the target named is Cyclin-dependent kinase 4 (Homo sapiens) (UniProt P11802). To be noted: at 0.1 µM.
For experiment [3] the target is unchanged. Conditions: at 1 µM.
The target in experiment [4] is Cyclin-dependent kinase 5 (Homo sapiens) (UniProt Q00535). To be noted: at 0.1 µM.
Cyclin-dependent kinase 5 (Homo sapiens), sequence (Q00535 whole entry, looked up): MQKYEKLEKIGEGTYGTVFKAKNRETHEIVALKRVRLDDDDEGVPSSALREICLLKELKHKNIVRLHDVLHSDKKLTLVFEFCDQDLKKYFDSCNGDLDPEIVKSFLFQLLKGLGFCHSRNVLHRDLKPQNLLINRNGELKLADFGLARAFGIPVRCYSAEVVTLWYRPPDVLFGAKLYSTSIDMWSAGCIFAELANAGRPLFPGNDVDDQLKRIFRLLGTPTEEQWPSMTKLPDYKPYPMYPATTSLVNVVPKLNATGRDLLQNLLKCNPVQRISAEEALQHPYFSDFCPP
The target is the same in experiment [5]. To be noted: at 1 µM.
Experiment [6] concerns the target Cyclin-dependent kinase 6 (Homo sapiens) (UniProt Q00534). Conditions: at 0.1 µM.
The target is the same in experiment [7]. Conditions: at 1 µM.
Experiment [8] deals with Dual specificity protein kinase CLK2 (Homo sapiens) (UniProt P49760). Conditions: at 0.1 µM.
Dual specificity protein kinase CLK2 (Homo sapiens), sequence (P49760 whole entry, looked up): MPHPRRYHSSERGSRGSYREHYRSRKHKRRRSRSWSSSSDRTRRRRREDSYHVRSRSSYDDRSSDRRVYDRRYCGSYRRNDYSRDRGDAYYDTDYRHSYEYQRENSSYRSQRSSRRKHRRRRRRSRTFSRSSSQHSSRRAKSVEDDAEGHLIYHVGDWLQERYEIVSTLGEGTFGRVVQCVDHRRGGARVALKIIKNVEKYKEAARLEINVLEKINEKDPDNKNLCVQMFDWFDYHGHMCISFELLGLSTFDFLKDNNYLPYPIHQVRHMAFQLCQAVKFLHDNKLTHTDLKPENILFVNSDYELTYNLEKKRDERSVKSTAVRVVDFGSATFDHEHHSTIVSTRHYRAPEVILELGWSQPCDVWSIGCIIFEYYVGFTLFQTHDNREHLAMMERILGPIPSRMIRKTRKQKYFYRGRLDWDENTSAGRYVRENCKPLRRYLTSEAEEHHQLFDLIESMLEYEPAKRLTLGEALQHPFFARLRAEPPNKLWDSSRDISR
Experiment [9] has the same target. To be noted: at 1 µM.
Experiment [10] addresses Dual specificity protein kinase CLK3 (Homo sapiens) (UniProt P49761). To be noted: at 0.1 µM.
Experiment [11] has the same target. To be noted: at 1 µM.
Experiment [12] concerns the target Dual specificity tyrosine-phosphorylation-regulated kinase 1A (Homo sapiens) (UniProt Q13627). To be noted: at 0.1 µM.
Experiment [13] shares this target. Conditions: at 1 µM.
For experiment [14], the target named is Dual specificity tyrosine-phosphorylation-regulated kinase 1B (Homo sapiens) (UniProt Q9Y463). Conditions: at 0.1 µM.
Dual specificity tyrosine-phosphorylation-regulated kinase 1B (Homo sapiens), sequence (Q9Y463 whole entry, looked up): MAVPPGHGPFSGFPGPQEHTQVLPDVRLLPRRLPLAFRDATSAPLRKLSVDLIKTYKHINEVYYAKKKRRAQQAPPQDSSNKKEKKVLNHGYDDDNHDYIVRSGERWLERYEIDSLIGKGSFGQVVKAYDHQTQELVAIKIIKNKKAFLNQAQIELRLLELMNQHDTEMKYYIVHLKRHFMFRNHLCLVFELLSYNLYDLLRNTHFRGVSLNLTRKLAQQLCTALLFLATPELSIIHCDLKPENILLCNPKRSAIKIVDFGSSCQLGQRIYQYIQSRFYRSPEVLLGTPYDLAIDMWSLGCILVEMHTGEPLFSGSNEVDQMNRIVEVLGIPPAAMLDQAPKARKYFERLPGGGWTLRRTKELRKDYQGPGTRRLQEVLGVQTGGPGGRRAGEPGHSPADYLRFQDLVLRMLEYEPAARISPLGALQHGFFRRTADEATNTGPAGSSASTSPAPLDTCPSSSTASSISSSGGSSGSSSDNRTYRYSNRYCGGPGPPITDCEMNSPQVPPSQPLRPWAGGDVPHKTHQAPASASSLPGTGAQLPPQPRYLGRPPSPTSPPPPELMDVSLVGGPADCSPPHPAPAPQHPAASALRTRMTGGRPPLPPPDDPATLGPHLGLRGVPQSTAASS
Experiment [15] has the same target. To be noted: at 1 µM.
Experiment [16] deals with T1, Dual specificity tyrosine-phosphorylation-regulated kinase 2 (Homo sapiens) (UniProt Q92630).
T1 sequence (whole entry): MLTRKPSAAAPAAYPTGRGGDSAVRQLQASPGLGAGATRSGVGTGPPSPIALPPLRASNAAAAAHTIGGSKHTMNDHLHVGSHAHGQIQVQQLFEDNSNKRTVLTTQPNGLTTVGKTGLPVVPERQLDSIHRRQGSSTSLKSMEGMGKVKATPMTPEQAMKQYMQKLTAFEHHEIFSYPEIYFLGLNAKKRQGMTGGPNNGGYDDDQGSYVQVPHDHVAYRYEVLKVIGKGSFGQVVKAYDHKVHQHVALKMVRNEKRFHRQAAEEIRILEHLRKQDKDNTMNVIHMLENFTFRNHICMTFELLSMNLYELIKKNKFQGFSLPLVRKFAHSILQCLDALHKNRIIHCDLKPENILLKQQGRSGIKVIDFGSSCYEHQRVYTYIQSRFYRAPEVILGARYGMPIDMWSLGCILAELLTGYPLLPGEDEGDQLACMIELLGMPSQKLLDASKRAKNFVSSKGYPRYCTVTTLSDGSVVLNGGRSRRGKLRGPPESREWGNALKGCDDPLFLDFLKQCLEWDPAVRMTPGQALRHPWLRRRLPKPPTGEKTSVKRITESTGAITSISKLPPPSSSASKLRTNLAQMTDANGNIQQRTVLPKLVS
Conditions: at 0.1 µM.

Experiment [17] concerns the target T1, Dual specificity tyrosine-phosphorylation-regulated kinase 2 (Homo sapiens). Conditions: at 1 µM.
Experiment [18] deals with Glycogen synthase kinase-3 alpha (Homo sapiens) (UniProt P49840). Conditions: at 0.1 µM.
Glycogen synthase kinase-3 alpha (Homo sapiens), sequence (P49840 2-483 limits assumed): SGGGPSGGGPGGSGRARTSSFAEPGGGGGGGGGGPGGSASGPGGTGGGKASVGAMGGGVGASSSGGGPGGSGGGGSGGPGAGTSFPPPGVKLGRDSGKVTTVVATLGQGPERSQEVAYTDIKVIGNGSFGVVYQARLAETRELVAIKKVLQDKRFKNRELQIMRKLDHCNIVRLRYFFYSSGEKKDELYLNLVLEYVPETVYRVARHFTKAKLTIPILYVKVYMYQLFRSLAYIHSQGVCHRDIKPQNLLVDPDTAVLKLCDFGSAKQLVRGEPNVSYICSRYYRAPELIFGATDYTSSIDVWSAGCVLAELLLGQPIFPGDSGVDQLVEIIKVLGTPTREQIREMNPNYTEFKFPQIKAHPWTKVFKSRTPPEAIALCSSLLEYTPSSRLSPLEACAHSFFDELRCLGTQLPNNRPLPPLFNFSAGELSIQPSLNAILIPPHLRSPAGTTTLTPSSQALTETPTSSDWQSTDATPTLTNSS
Experiment [19] shares this target. To be noted: at 1 µM.
For experiment [20], the target named is Glycogen synthase kinase-3 beta (Homo sapiens) (UniProt P49841). Conditions: at 0.1 µM.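 Further: values are mean percent inhibition of GSK3B activity, from the GSK Published Kinase Inhibitor Set (PKIS) screening dataset.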
Glycogen synthase kinase-3 beta (Homo sapiens), sequence (P49841 whole entry, looked up): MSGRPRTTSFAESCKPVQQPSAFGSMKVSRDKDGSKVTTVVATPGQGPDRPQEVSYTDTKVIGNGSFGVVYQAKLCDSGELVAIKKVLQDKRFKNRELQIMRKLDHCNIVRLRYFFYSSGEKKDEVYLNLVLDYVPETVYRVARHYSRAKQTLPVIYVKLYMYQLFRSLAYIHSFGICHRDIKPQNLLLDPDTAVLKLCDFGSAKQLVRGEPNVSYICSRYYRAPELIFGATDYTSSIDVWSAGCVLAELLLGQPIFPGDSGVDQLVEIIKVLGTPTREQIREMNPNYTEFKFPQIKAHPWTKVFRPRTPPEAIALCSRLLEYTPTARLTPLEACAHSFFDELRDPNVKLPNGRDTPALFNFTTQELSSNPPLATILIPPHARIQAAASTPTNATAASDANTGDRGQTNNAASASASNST

CDK3/Cyclin E (Homo sapiens), sequence (P24864 whole entry, looked up): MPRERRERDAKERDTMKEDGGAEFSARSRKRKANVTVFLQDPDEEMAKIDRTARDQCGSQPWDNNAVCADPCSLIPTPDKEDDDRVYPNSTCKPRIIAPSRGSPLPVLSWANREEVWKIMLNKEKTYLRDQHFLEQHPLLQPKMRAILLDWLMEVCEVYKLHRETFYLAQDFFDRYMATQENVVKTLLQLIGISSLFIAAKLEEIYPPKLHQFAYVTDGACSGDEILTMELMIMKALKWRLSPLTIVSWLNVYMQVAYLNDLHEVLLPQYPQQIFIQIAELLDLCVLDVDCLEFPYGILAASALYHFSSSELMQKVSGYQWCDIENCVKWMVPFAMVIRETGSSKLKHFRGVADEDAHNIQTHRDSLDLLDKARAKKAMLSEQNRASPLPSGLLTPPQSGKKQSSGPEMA
CDK3/Cyclin E (Homo sapiens), sequence (Q00526 whole entry, looked up): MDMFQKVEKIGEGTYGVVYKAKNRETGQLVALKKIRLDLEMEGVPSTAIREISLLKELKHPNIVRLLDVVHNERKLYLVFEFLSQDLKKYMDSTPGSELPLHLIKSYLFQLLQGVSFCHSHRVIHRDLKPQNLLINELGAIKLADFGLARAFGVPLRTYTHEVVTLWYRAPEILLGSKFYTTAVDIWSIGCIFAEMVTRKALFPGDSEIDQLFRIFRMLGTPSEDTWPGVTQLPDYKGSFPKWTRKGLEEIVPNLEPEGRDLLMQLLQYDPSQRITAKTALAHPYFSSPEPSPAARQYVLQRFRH
Dual specificity protein kinase CLK3 (Homo sapiens), sequence (P49761 whole entry, looked up): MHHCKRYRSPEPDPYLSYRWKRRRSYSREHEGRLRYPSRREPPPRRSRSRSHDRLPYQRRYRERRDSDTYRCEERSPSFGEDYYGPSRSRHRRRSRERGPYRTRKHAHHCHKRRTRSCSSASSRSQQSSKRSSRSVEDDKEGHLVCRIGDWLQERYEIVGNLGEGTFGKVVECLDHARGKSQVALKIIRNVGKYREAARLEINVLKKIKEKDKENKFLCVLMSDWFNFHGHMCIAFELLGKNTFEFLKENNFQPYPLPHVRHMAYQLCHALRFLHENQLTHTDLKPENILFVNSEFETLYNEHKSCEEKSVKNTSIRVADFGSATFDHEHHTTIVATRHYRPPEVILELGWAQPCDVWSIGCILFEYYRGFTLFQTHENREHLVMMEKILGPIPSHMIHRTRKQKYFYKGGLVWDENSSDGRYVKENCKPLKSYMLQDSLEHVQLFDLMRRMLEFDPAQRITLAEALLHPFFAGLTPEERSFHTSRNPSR
Cyclin-dependent kinase 6 (Homo sapiens), sequence (Q00534 whole entry): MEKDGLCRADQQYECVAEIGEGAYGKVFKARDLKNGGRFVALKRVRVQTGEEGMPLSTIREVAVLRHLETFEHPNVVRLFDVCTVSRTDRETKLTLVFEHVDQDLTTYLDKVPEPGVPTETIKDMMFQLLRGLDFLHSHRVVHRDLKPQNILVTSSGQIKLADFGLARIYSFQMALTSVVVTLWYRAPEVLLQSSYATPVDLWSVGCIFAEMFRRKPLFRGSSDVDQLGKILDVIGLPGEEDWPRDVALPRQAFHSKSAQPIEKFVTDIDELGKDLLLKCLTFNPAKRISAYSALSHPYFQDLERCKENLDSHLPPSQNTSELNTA
Cyclin-dependent kinase 4 (Homo sapiens), sequence (P11802 whole entry): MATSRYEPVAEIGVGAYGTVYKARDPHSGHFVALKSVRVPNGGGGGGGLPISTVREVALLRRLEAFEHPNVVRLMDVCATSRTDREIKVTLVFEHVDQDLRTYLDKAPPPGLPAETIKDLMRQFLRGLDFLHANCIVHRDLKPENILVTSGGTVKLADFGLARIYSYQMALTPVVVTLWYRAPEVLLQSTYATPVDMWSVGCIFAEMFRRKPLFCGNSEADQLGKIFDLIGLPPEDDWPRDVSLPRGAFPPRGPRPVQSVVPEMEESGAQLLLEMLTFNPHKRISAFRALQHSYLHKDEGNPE

With `O=C(Nc1n[nH]c2nc(-c3ccco3)ccc12)C1CC1`, the inhibition (as a rule, the relative decrease from the control value, in per cent) in experiment [1] was 4.64%; in experiment [2], 1.89%; in experiment [3], 2.71%; in experiment [4], -0.11%; in experiment [5], 1.68%; in experiment [6], 3.9%. The inhibition was 8.22% in [7]; -0.38% in experiment [8]; -0.4% in experiment [9]; 0.26% in [10]; 0.48% in [11]; -0.57% in experiment [12]. Further, the inhibition in [13] was 1.05%; in experiment [14] it was -0.1%; in experiment [15] it was 1.34%; in experiment [16], 1.49%; in experiment [17], 1.64%; in experiment [18], 11.5%. Further, the inhibition in [19] was determined as 48.9%.

Consider `COc1cccc(-n2cnc3c(N/N=C/c4ccncc4)ncnc32)c1`, for which the inhibition in [1] was 0.9%; in [2], -6.94%; in [3], -4.27%; in experiment [4] it was -3.69%; in [5], -0.49%; in experiment [6] it was -0.76%. Further, the inhibition was -8.82% in [7]; 3.04% in [8]; 5.72% in experiment [9]; -3.93% in experiment [10]; -2.92% in [11]; -3.39% in experiment [12]. In addition, the inhibition in experiment [13] was 2.17%; in experiment [14] it was -3.26%; in experiment [15], -0.65%; in experiment [16], 0.79%; in experiment [17] it was 2.96%; in [18] it was 3.64%. Further, the results for the inhibition in [19] and in experiment [20] were 34.7% and 3.02%, respectively.

For `NC(=O)Cc1ccccc1Oc1nccc(-c2c(-c3ccc(F)cc3)ncn2C2CCNCC2)n1`, the inhibition in [1] is -1.4%; in [2], 0.31%; in experiment [3], 0.75%; in experiment [4], 0.66%; in experiment [5], 0.67%; in experiment [6], -4.52%. In addition, the inhibition in [7] came out at 0.67%; in experiment [8], 1.69%; in experiment [9], 2.11%; in experiment [10] it was 1.44%; in [11], 1.79%; in [12], 4.01%. Further, the inhibition amounted to 5.44% in experiment [13]; 2.79% in [14]; 3.43% in experiment [15]; 2.28% in [16]; 3.74% in experiment [17]; 1.87% in experiment [18]. Further, the inhibition was 3.05% in experiment [19] and -0.25% in [20].

Regarding `COc1cc(N2CCN(C(C)C)CC2)ccc1Nc1nc(Nc2ccc(F)cc2C(=O)NC[C@@H](O)CO)c2cc[nH]c2n1`, the inhibition was -3.1% in [1]; -2.67% in experiment [2]; -0.98% in experiment [3]; -3.1% in experiment [4]; -4.32% in [5]; -8.05% in experiment [6]. For the same compound, the inhibition was -5.78% in experiment [7]; 29.4% in [8]; 82.9% in [9]; -0.73% in [10]; 4.1% in experiment [11]; 0.93% in experiment [12]. For the same compound, the inhibition in [13] was 12.7%; in [14], -2.96%; in [15], 12%; in experiment [16], 3.04%; in experiment [17] it was 5.79%; in [18], -1.27%. Also, the inhibition is 0.1% in experiment [19] and -0.78% in experiment [20].

As to `CN1CCN(CCCNc2nc3ccc(Oc4ccc(NC(=O)Nc5cc(C(F)(F)F)ccc5F)cc4)cc3[nH]2)CC1`, the inhibition is 2.2% in experiment [1]; -3.04% in experiment [2]; -2.88% in [3]; -2.74% in [4]; -3.46% in [5]; -4.09% in experiment [6]. The inhibition in experiment [7] was -1.64%; in experiment [8] it was 2.17%; in experiment [9] it was 1.41%; in experiment [10], -3.87%; in experiment [11], -3.62%; in [12] it was -4.06%. The inhibition in [13] is -2.54%; in [14], -2.52%; in experiment [15] it was -2.58%; in experiment [16] it was 0.8%; in [17], -0.19%; in [18], -2.85%. The inhibition in experiment [19] is 0.59%; in [20], -2.95%.

Regarding `CN(C)CCCNc1nccc(-c2c(-c3ccc(F)cc3)nn3cc(C(F)(F)F)ccc23)n1`, the inhibition in experiment [1] was 1.62%; in [2] it was -2.82%; in experiment [3], 1.54%; in experiment [4] it was -1.32%; in experiment [5] it was 1.69%; in [6], -1.2%. The inhibition in [7] is -0.54%; in [8], 1.26%; in experiment [9], -0.07%; in [10], -2.82%; in [11], -2.17%; in experiment [12], -2.63%. Also, the inhibition in [13] was 1.55%; in experiment [14], -2.7%; in experiment [15], -0.43%; in [16], 1.01%; in [17] it was 2.09%; in [18], 2.87%. In addition, the inhibition amounted to 7.76% in [19] and 3.14% in experiment [20].

Regarding `COc1cc(Nc2ncc3c(C)nc(-c4cccc(Oc5ccccc5)c4)n3n2)cc(OC)c1OC`, the inhibition turned out to be 3.12% in [1]; 0.68% in experiment [2]; 1.99% in [3]; 0.07% in experiment [4]; 1.06% in [5]; 2.92% in [6]. For the same compound, the inhibition in [7] came to 3.25%; in experiment [8], 0.86%; in experiment [9], 3.28%; in experiment [10], 0.71%; in experiment [11] it was 2.37%; in experiment [12] it was 0.25%. The inhibition in experiment [13] turned out to be 5.84%; in [14] it was 0.92%; in experiment [15], 2.74%; in experiment [16] it was 2.11%; in experiment [17], 1.95%; in experiment [18] it was 0.37%. Besides, the inhibition in experiment [19] is 0.14%; in [20] it was -0.59%.
